From PubChem BioAssay (Tox21)
Records with an inconclusive call do not appear. A number with no mark means an inactive call. The call rests on the fitted dose curve; in most records, active means well fitted activation curve with a large enough effect in the signal ratio in the repeat runs (not every such curve was filed as active); inconclusive means weak or mixed curves; inactive means flat fitted curve, though single readings scatter; the % refers to the signal ratio.

assay: qHTS assay to identify small molecule agonists of the TGF-beta/Smad signaling pathway (AID 1346859); conditions: SBE-bla HEK293T, TGF-beta/Smad beta-lactamase reporter, 5 h; series mostly up to 76.8 µM; activation: at the top concentration
Excerpt: U.S. Tox21 Program National Center for Advancing Translational Sciences [NCATS] NIH Chemical Genomics Center [NCGC] U.S. Environmental Protection Agency [EPA] National Institutes of Environmental Health Sciences [NIEHS] National Toxicology Program [NTP] U.S. Food and Drug Administration [FDA] Tox21 Assay Overview: Transforming growth factor beta (TGF-beta) superfamily consists of a large number of structurally related dimeric proteins that act as hormones or local mediators in regulating a wide range of biological functions. This superfamily includes TGF-betas themselves, the bone morphogenetic proteins (BMPs) and the activins. These ligands induce oligomerization of serine/threonine receptor kinases and phosphorylate the cytoplasmic signaling molecules of Smad protein family. CellSensor SBE-bla HEK 293T cell line (Life Technologies, Carlsbad, CA), responsive to TGF-beta was used to screen Tox21 10K compound library for identification of agonists/antagonists of the Smad signaling pathway. This cell line contains a beta-lactamase reporter gene under control of the Smad binding element (SBE) stably integrated into HEK 293T cells.
Tox21 Assay Protocol Summary: SBE-bla HEK 293T cells were dispensed at 4,000/well in 6 uL of assay medium into black wall/clear-bottom 1536-well plates using a Multidrop Combi (ThermoFisher Scientific, Waltham, MA) dispenser. After the assay plates were incubated at 37 C and 5% CO2 for an overnight, 23 nL of compounds dissolved in DMSO, positive controls or DMSO only was transferred to the assay plate by a Pintool station (Kalypsys, San Diego, CA). The assay plates were incubated at 37 C and 5% CO2 for 5 hr. One uL of LiveBLAzer B/G FRET substrate (Life Technologies) was added using a Flying Reagent Dispenser (Aurora Discovery, San Diego, CA) and the plates were incubated at room temperature for 2 hr. Fluorescence intensity (405 nm excitation, 460 nm and 530 nm emissions) was measured using an Envision plate reader (PerkinElmer, Shelton, CT).
On the % scale 0 is the no-effect control and ±100 the full control effect.

| Structure (SMILES) | activation |
| --- | --- |
| O=C(Cl)c1cc(Cl)cc(Cl)c1 | -6.56% |
| Cc1ccc(NC=O)c(C)c1 | -0.539% |
| OCCc1ccncc1 | 3.31% |
| CCCCCCCCCCCC(=O)OCC | 3.31% |
| O=C1c2ccccc2C(=O)C1c1ccc2ccccc2n1 | -3.89% [at 35.3 µM] |
| CCC(C)C1N=C(C)C(C)S1 (stereo not given) | -1.78% |
| CCCCCCCCCC(C)C=O (stereo not given) | -7.43% |
| c1ccc(CN(Cc2ccccc2)Cc2ccccc2)cc1 | 0.135% |
| Cc1nc(C)c(C)nc1C | 1.66% |
| C(/C=C/C=C/Nc1ccccc1)=Nc1ccccc1 | 0.189% |
| CC(C)(C)N | 0.896% |
| O=C(O)CCc1nc2ccccc2[nH]1 | -3.02% [at 35.3 µM] |
| CCc1cnc(C(=O)O)c(C(=O)O)c1 | 0.353% |
| c1ccc(CCNc2nc(-c3ccccc3)cs2)cc1 | -0.28% [at 35.3 µM] |
| CCC(=O)O[C@]1(C(=O)COC)[C@@H](C)C[C@H]2[C@@H]3CCC4=CC(=O)C=C[C@]4(C)C3(F)[C@@H](O)C[C@@]21C (stereo not given in full) | -5.4% [at 35.3 µM] |
| COc1cccc([C@H](O)C2CCN(CCc3ccc(F)cc3)CC2)c1OC | -0.854% |
| Cc1cccc(C)c1NC(=O)CN1CCCC1 | 0.259% [at 35.3 µM] |
| Nc1ccc(F)cc1F | -1.64% |
| Cc1c(Cl)cccc1[N+](=O)[O-] | -0.113% |
| Nc1nc(Cl)nc2c1ncn2[C@H]1C[C@H](O)[C@@H](CO)O1 | 0.302% |

| Structure (SMILES) | activation |
| --- | --- |
| C=CC(=O)OCCCCCCCCCC | 0.919% |
| CC(C)Oc1ccccc1O | -2.49% |
| CC(COc1ccccc1)NC(C)C(O)c1ccc(O)cc1 (stereo not given) | 0.379% [at 35.3 µM] |
| Cc1cc(C)c(C)c(O)c1 | 0.0655% |
| CC1(C)CC(O)CC(C)(C)N1[O] | -2.93% |
| O=C(N[C@@H](Cc1ccccc1)[C@@H](O)C(=O)N1C[C@@H](O)[C@@H](O)C1)c1cc2cc(Cl)ccc2[nH]1 | -11% |
| CC1(C)[C@@H]2CC[C@]3(C2)[C@@H]1C(=O)CCC3(C)C | -0.284% |
| CC(CC(C#N)(c1ccccc1)C(C)C)N(C)C (stereo not given) | 0.535% [at 35.3 µM] |
| C1CCN(CN2CCCCC2)CC1 | 2.83% |
| O=C(O)c1cccc(C(=O)O)c1C(=O)O | 0.438% |
| Cc1cc(N)n(-c2ccccc2)n1 | -0.908% |
| CC(Cc1ccccc1)(NC(=O)CN)c1ccccc1 (stereo not given) | 0.9% [at 35.3 µM] |
| Cc1c(N=C=O)cccc1N=C=O | -4.09% |
| OCCOc1cccc(OCCO)c1 | 0.164% |
| COc1cc(CNC(=O)CCCC/C=C/C(C)C)ccc1O | 0.634% |
| CCCN(C1CCN(C(=O)C2CCNCC2)CC1)[C@@H]1CCc2ccc(OC)cc2C1 | -7.48% |
| CC(O)C(C)O (stereo not given) | -0.34% |
| Nc1ccc(-c2ccc(F)cc2)cc1 | -3.45% |
| O=C(O)c1ccncc1 | -1.05% |
| C=CC(C)CCC=C(C)C (stereo not given) | -0.217% |
